Experimental data: PubChem BioAssay (EPA / NIEHS)
Active and inactive are the calls of the source. The calls were made as follows: active = hit-call score of the fitted dose curve at least 0.9, where 1 is the maximum; inactive = score below 0.9.

Assay: CEETOX_H295R_OHPREG: CeeTox H295R High-throughput Steroidogenesis Assay for OH-Pregnenolone (OHPREG) (AID 2283434)
Conditions: actives raise or lower the signal
Summary of the method: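 Human adrenal H295R cells were prestimulated 48 h with 10 uM forskolin, then exposed 48 h to chemical in 0.1% DMSO. Medium 17alpha-hydroxypregnenolone was quantified by HPLC-MS/MS after MTBE extraction; bidirectional fitting versus DMSO baseline.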

Row | Structure (SMILES) | AC50 | outcome
1 | CCCOC(=O)c1ccc(O)cc1 | 24.4 µM (active) | –
2 | COC(=O)CCCCC(=O)OC | – | inactive
3 | C[C@@H]1C[C@H]2[C@@H]3CCC4=CC(=O)C=C[C@]4(C)[C@@]3(F)[C@@H](O)C[C@]2(C)[C@@]1(O)C(=O)COP(=O)(O)O | – | inactive
4 | CC#C[C@]1(O)CC[C@H]2[C@@H]3CCC4=CC(=O)CCC4=C3[C@@H](c3ccc(N(C)C)cc3)C[C@@]21C | – | inactive
5 | NC(=O)N(O)[C@@H]1C=C[C@H](Oc2cccc(Oc3ccc(F)cc3)c2)C1 | – | inactive
6 | O=c1c(-c2ccc(O)cc2)coc2cc(O)ccc12 | 4.47 µM (active) | –
7 | c1ccc2cc3c(ccc4ccccc43)cc2c1 | – | inactive
8 | O=[N+]([O-])c1ccc(O)cc1 | – | inactive
9 | CN1CCC[C@H]1c1cccnc1 | – | inactive
10 | Oc1cccc(O)c1 | – | inactive
11 | Nc1cccc2c(N)cccc12 | – | inactive
12 | O=C(O)c1ccccc1C(c1ccc(O)cc1)c1ccc(O)cc1 | – | inactive
13 | CCc1ccc(CCOc2ccc(CC3SC(=O)NC3=O)cc2)nc1 (centres undefined) | – | inactive
14 | CCCCCCCCCCCCCCCS(=O)(=O)Oc1ccccc1 | 5.88 µM (active) | –
15 | c1ccc2c(c1)ccc1ccccc12 | 27.2 µM (active) | –
16 | CCc1nn(C2CCCCC2)c2cc(C3(C#N)CCC(C(=O)O)CC3)ccc12 (centres undefined) | – | inactive
17 | CCCCCCCCC(=O)O | – | inactive
18 | CCC(=C(c1ccc(O)cc1)c1ccc(OCCN(C)C)cc1)c1ccccc1 | – | inactive
19 | COc1ccc([N+](=O)[O-])cc1N | – | inactive
